The compounds below were run on P. falciparum NF54-pfs16-GFP early (I-III) stage gametocytes (assay: relative % inhibition of viable gametocyte number; higher = more gametocytocidal). Settings: 5 µM; stage: early (I-III) gametocyte; incubation 72 h.
Outline: (§1)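 Viable gametocytes were counted by confocal imaging as elongated GFP objects carrying MitoTracker Red signal above a cut-off, after 72 h of compound exposure (5 or 0.5 µM) at 37°C in 5% CO2 and 5% O2 and overnight staining. The NF54 pfs16-GFP gametocytes had been magnet-isolated at early (I/IIa, day 2) or late (day 8) stage and plated at 10% parasitaemia, 0.1% haematocrit in 384-well poly-D-lysine imaging plates. Relative inhibition was normalised to vehicle and positive-control wells within each plate.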

| Compound | relative % inhibition [%] |
| --- | --- |
| Oc1ccc(Br)cc1CN1CCN(Cc2cccc(F)c2)CC1 | 63.9 |
| CCCc1cc(O)c2c3c(c(=O)oc2c1)CN(C)CC3 | 91.6 |
| CCOc1cc(CNC(C)C(O)c2ccccc2)cc(Cl)c1OCC (stereo unspecified) | -1.9 |
| C=CC12CCN(CC1)C(C(O)c1ccnc3ccc(OC)cc13)C2 (stereo unspecified) | 75.8 |
| Oc1ccc(Br)cc1CN1CCN(Cc2ccc(Cl)cc2)CC1 | 88.4 |
| COc1cc(CNCCc2ccc(Cl)cc2)cc(OC)c1O | 87.4 |
| O=C(CCc1ccco1)NC1CCN(CC2(c3ccc(Cl)cc3)CCC2)CC1 | 91.7 |
| CCOc1c(Cl)cc(CNC(C)C(O)c2ccccc2)cc1OC (stereo unspecified) | 71.9 |
| Oc1ccc(C(=C(Cl)Cl)c2ccc(O)cc2)cc1 | 29.1 |
| CCCCCCc1cc(O)c2c3c(c(=O)oc2c1)CCC(C)C3 (stereo unspecified) | 86.1 |
| CN(N=O)C1=C(NC2CCCCC2)C(=O)c2ccccc2C1=O | 10.4 |
| COc1ccc(CN2CCN(Cc3ccccc3)CC2)c(O)c1 | -3.4 |

What follows are compounds tested on P. falciparum NF54-pfs16-GFP late (IV-V) stage gametocytes in the same assay as above. Settings: 0.5 µM; stage: late (IV-V) gametocyte; incubation 72 h.
Outline: as §1

| Compound | relative % inhibition [%] |
| --- | --- |
| Oc1ccc(Br)cc1CN1CCN(Cc2cccc(F)c2)CC1 | 50.4 |
| CCCc1cc(O)c2c3c(c(=O)oc2c1)CN(C)CC3 | 38.3 |
| CCOc1cc(CNC(C)C(O)c2ccccc2)cc(Cl)c1OCC (stereo unspecified) | 32.7 |
| C=CC12CCN(CC1)C(C(O)c1ccnc3ccc(OC)cc13)C2 (stereo unspecified) | 37.9 |
| Oc1ccc(Br)cc1CN1CCN(Cc2ccc(Cl)cc2)CC1 | 26.8 |
| COc1cc(CNCCc2ccc(Cl)cc2)cc(OC)c1O | -10.8 |
| O=C(CCc1ccco1)NC1CCN(CC2(c3ccc(Cl)cc3)CCC2)CC1 | 21.7 |
| CCOc1c(Cl)cc(CNC(C)C(O)c2ccccc2)cc1OC (stereo unspecified) | -0.71 |
| Oc1ccc(C(=C(Cl)Cl)c2ccc(O)cc2)cc1 | -1.73 |
| CCCCCCc1cc(O)c2c3c(c(=O)oc2c1)CCC(C)C3 (stereo unspecified) | 69.5 |
| CN(N=O)C1=C(NC2CCCCC2)C(=O)c2ccccc2C1=O | 20.6 |
| COc1ccc(CN2CCN(Cc3ccccc3)CC2)c(O)c1 | 12.2 |

Same assay, conditions: 5 µM; stage: late (IV-V) gametocyte; incubation 72 h

| Compound | relative % inhibition [%] |
| --- | --- |
| Oc1ccc(Br)cc1CN1CCN(Cc2cccc(F)c2)CC1 | 95.9 |
| CCCc1cc(O)c2c3c(c(=O)oc2c1)CN(C)CC3 | 49.1 |
| CCOc1cc(CNC(C)C(O)c2ccccc2)cc(Cl)c1OCC (stereo unspecified) | 74.4 |
| C=CC12CCN(CC1)C(C(O)c1ccnc3ccc(OC)cc13)C2 (stereo unspecified) | 36.1 |
| Oc1ccc(Br)cc1CN1CCN(Cc2ccc(Cl)cc2)CC1 | 31 |
| COc1cc(CNCCc2ccc(Cl)cc2)cc(OC)c1O | 3.51 |
| O=C(CCc1ccco1)NC1CCN(CC2(c3ccc(Cl)cc3)CCC2)CC1 | 82.2 |
| CCOc1c(Cl)cc(CNC(C)C(O)c2ccccc2)cc1OC (stereo unspecified) | 31.3 |
| Oc1ccc(C(=C(Cl)Cl)c2ccc(O)cc2)cc1 | -7.57 |
| CCCCCCc1cc(O)c2c3c(c(=O)oc2c1)CCC(C)C3 (stereo unspecified) | 98.9 |
| CN(N=O)C1=C(NC2CCCCC2)C(=O)c2ccccc2C1=O | 38.1 |
| COc1ccc(CN2CCN(Cc3ccccc3)CC2)c(O)c1 | 7.95 |
